Shiga inhibitor – blocks Shiga toxin action in Vero cells | Vero cells, Shiga toxin protein synthesis inhibition reporter | AID 2315 | inhibition, % at 38.7 µM | 9.2% of 290,000 active; in the data active means inhibition mostly above about 28%, no sharp cut-off; inactive means mostly below about 43%
MARV entry inh – Marburg virus entry inhibition; 1.8% of 300,000 active; AID 540276; Marburg virus pseudotyped entry inhibition, cell reporter; Potency, µM (series often up to 37.8 µM), actives largely listed as inhibitors; calls by dose curve; tested in HEK293 cells
CHX counter – affects cycloheximide protein synthesis inhibition readout, counter-screen; AID 2314; 12% of 300,000 active; cell reporter, cycloheximide protein synthesis inhibition counterscreen; max response, %; in the data active means max response mostly above about 13%, no sharp cut-off; inactive means mostly below about 14%; further: read at 38.3 µM for the half of the compounds with a filed dose
AMA1 RON2 block – AMA1-RON2 (P. falciparum) interaction inhibition. AlphaScreen AMA1-biotinylated RON2 peptide binding. Potency, µM (highest dose often 58.2 µM), most hits filed as inhibitors. 0.2% of 360,000 active. AID 720542; active means well fitted inhibition curve with a large enough effect; inconclusive means small, poorly fitted or top-dose-only effect; inactive means no such curve, though single readings can be large or run the other way; further: nearly all actives have a fitted effect of over 45% in size
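AMA1 (3D7) with his tag at 25 nM final met compounds first, then biotinylated RON2 peptide at 25 nM; detection used donor plus acceptor beads, 10 µg/mL apiece, read by AlphaScreen after 30 min at room temperature.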
Lassa entry inh – blocks Lassa virus binding to or entry into cells. Lassa virus pseudotype entry inhibition, cell reporter. Potency, µM (titrated, usually from 37.9 µM), most hits filed as inhibitors. 1.2% of 300,000 active; calls by dose curve; tested in HEK293 cells; further: nearly all actives have a fitted effect of over 50% in size
Numbers stand for hits; [ ] = remark or other dose. This excerpt belongs to a sample that is enriched for hits.

For Cc1ccc(OCCNC(=O)C2CC(=O)N(Cc3ccccc3)C2)cc1 (stereo not given) the results were MARV entry inh inactive, AMA1 RON2 block inactive[11.6 µM] and Lassa entry inh inconclusive.
`O=C(OCC(=O)N1CCN(C(=O)c2ccco2)CC1)c1ccccc1` gave Shiga inhibitor 78.4, MARV entry inh inactive, CHX counter 29.0, AMA1 RON2 block inconclusive and Lassa entry inh inactive.
`C/C(=N\Nc1nc(-c2cc(C)ccc2C)cs1)c1cc2ccccc2oc1=O` gave Shiga inhibitor inactive, MARV entry inh inconclusive, CHX counter inactive, AMA1 RON2 block inactive and Lassa entry inh inactive.
Screening CS(=O)(=O)N(CC(=O)Nc1ccc2c(c1)OCO2)c1ccc(Cl)cc1 returned Shiga inhibitor 116, MARV entry inh inactive, CHX counter 36, AMA1 RON2 block inactive and Lassa entry inh inactive.
`CCC(=O)Nc1ccc(NC(=O)c2cc3ccccc3o2)cc1` gave Shiga inhibitor 83, MARV entry inh inactive, CHX counter 70, AMA1 RON2 block inactive and Lassa entry inh inactive.
Screening O=C(NCCc1cn2ccccc2n1)c1cc(COc2ccc3ncccc3c2)on1 returned Shiga inhibitor inactive, MARV entry inh 5.6µM, CHX counter inactive, AMA1 RON2 block inactive and Lassa entry inh inactive.
`COc1ccc(C2C(C#N)=C(N)Oc3cc4c(cc32)OCO4)cc1` (stereo not given) gave Shiga inhibitor inactive, MARV entry inh 5.8µM, CHX counter inactive, AMA1 RON2 block inactive and Lassa entry inh inconclusive.
For O=C(O)C1CCCN1C(=O)C1CCN(S(=O)(=O)c2cccc(C(F)(F)F)c2)CC1 (stereo not given) the results were MARV entry inh inactive, AMA1 RON2 block inactive and Lassa entry inh inactive.
For Cn1nnc(NC(=O)c2ccc3ccccc3c2)n1 the results were Shiga inhibitor active, MARV entry inh inconclusive, CHX counter 30.2, AMA1 RON2 block inactive and Lassa entry inh inactive.
Screening COCCN1CCn2c(nc3cc([N+](=O)[O-])ccc32)C1 returned Shiga inhibitor inactive, CHX counter inactive and AMA1 RON2 block inactive.
Screening CC(C)n1cnc2c(Nc3ccc(F)c(Cl)c3)nc(NCCO)nc21 returned Shiga inhibitor inactive, CHX counter inactive and AMA1 RON2 block inactive.
CC(=O)Nc1ccc(C)c([N+](=O)[O-])c1 was read as Shiga inhibitor inactive, MARV entry inh inactive, CHX counter inactive, AMA1 RON2 block inactive and Lassa entry inh inactive.
Screening Cc1ccc(-c2cc3c(nn2)-c2ccccc2C3=O)cc1 returned Shiga inhibitor 25, CHX counter 22 and AMA1 RON2 block inactive.
`O=C(N/N=C/c1c[nH]c2ccccc12)c1ccc(Cl)cc1` gave Shiga inhibitor 72, MARV entry inh inconclusive, CHX counter 34, AMA1 RON2 block inactive and Lassa entry inh inactive.
For O=C1CCCN1CCCNS(=O)(=O)c1ccc(F)c(F)c1 the results were Shiga inhibitor inactive, CHX counter inactive and AMA1 RON2 block inactive.
`COC(=O)CSc1nnc(CNS(=O)(=O)c2ccc(Cl)cc2)n1C` gave Shiga inhibitor inactive, MARV entry inh inactive, CHX counter inactive, AMA1 RON2 block inactive and Lassa entry inh inactive.
`NC1=NC(=Nc2ccc(Cl)cc2)c2ccccc21` gave Shiga inhibitor inactive, MARV entry inh inactive, CHX counter 47, AMA1 RON2 block inactive and Lassa entry inh inactive.
CCOc1ccc(-c2nc(SCC(=O)NCCOC)c(-c3ccc(OC)c(OC)c3)[nH]2)cc1 was read as MARV entry inh inactive and Lassa entry inh inactive.
Cc1cc(C)[n+]2[nH]c(N)c(N=Nc3ccccc3)c2n1 was read as Shiga inhibitor 58.1, MARV entry inh inactive, CHX counter 16.6, AMA1 RON2 block inactive and Lassa entry inh inactive.
Cn1cnc(S(=O)(=O)N2CCC(C(=O)Nc3ccc(Cl)c(C(F)(F)F)c3)CC2)c1 was read as Lassa entry inh inactive.
`C[C@@H]1CC[C@H]2C(=O)N(Cc3cccc([N+](=O)[O-])c3)C[C@@H](O)CN2[C@@H]1c1ccc(Br)cc1` gave MARV entry inh inactive.
Screening CN(C)c1nc(Oc2ccc(N)cc2)nc(N(C)C)n1 returned Shiga inhibitor inactive, MARV entry inh inactive, CHX counter inactive, AMA1 RON2 block inactive and Lassa entry inh inactive.
Screening COc1cc(/C=N\Nc2nc3ccccc3[nH]2)cc(OC)c1OC returned Shiga inhibitor inactive, MARV entry inh 13µM, CHX counter 34, AMA1 RON2 block inactive and Lassa entry inh inactive.
`COc1cc(CNc2ccc3[nH]c(=O)[nH]c3c2)ccc1OCc1ccc(F)cc1Cl` gave Shiga inhibitor 31, MARV entry inh inactive, CHX counter inactive, AMA1 RON2 block inactive and Lassa entry inh inconclusive.
For Cc1cccc2sc(NNC(=O)c3cc(=O)c4ccccc4o3)nc12 the results were Shiga inhibitor 30.8, CHX counter 12.5 and AMA1 RON2 block inactive.
Screening Cc1ccc([C@@H]2CC=C(C(=O)O)[C@H](c3cccc(F)c3)N2S(=O)(=O)c2ccccc2C)cc1 returned AMA1 RON2 block inactive.
For CN1c2ccc(Cl)cc2-c2nc(SCC(=O)NCc3ccccc3)ncc2S1(=O)=O the results were Lassa entry inh inactive.
Cc1ccc2nc(SCC(=O)c3ccc(O)cc3O)[nH]c2c1 was read as Shiga inhibitor 49.2, CHX counter 46.5 and AMA1 RON2 block inactive.
Cc1cccc(-n2ncc3c(NCCCO)ncnc32)c1 was read as Shiga inhibitor inactive, CHX counter 38 and AMA1 RON2 block inactive.
For COc1cccc(NC(=S)NC(=O)/C=C/c2ccc(F)cc2)c1 the results were CHX counter inactive and AMA1 RON2 block inactive.
Screening COc1ccccc1/C=N/Nc1nc(C)cc(C)n1 returned Shiga inhibitor 89, MARV entry inh inactive, CHX counter 34, AMA1 RON2 block inactive and Lassa entry inh inactive.
For CC(=O)c1ccc(NC(=O)Nc2ccc3c(c2)nc(C)n3C)cc1 the results were Shiga inhibitor 81, MARV entry inh inconclusive, CHX counter 34, AMA1 RON2 block inactive and Lassa entry inh inactive.
For CCN1/C(=C\C=C\C2=[N+](CC)c3ccccc3C2(C)C)C(C)(C)c2ccccc21 the results were Shiga inhibitor inactive, MARV entry inh 0.71µM, CHX counter inactive, AMA1 RON2 block 14µM and Lassa entry inh 0.79µM.
Screening COc1cccc(C(=O)Nc2ccc3nc(N4CCN(c5ncccn5)CC4)cc(C)c3c2)c1OC returned Shiga inhibitor inactive and CHX counter 14.
Screening CCOC(=O)c1ccc(N=C2C(=S)N(c3ccc(C(=O)OCC)cc3)C(=N)N2/N=C/c2ccccc2)cc1 returned Shiga inhibitor 33, MARV entry inh inactive, CHX counter inactive, AMA1 RON2 block inactive and Lassa entry inh inactive.
COc1ccc(C(=O)OCC(=O)N2CCc3ccccc3C2)cc1OC was read as MARV entry inh inconclusive, AMA1 RON2 block inactive and Lassa entry inh inactive.
`Cc1cccc(C)c1NC(=O)CCCn1c(=O)c2cccn2c2ccccc21` gave Lassa entry inh inactive.
CC(C)c1ccc(N=C2N=C(N)c3ccccc32)cc1 was read as Shiga inhibitor 118, MARV entry inh inconclusive, CHX counter 80, AMA1 RON2 block inactive and Lassa entry inh inconclusive.
Screening CC(C)(C)c1cc(C(=O)N/N=C/c2ccco2)n[nH]1 returned Shiga inhibitor inactive, MARV entry inh inactive, CHX counter 33, AMA1 RON2 block inactive and Lassa entry inh inactive.
Screening O=C(CNC(=O)Cc1ccccc1)NCc1cccs1 returned MARV entry inh inactive, AMA1 RON2 block inactive and Lassa entry inh inactive.

Compound activity as filed in PubChem BioAssay.
